This note sets out measurements from PubChem BioAssay.

Assay [1] in a line: resazurin metabolic signal in HepG2 cells – cell-based, resazurin fluorescence, 24 h, PK04 Diversity Set, profiling panel (AID 1172). Further: test concentration not given here. The settings on record: HepG2 viability, higher = more signal. On the technique in general: Alamar Blue is a resazurin reagent that responds to reducing activity.
Assay [2] in a line: budding yeast growth changes without added modifier – OD600, strain BY4716, 24 h, basal condition, primary screen (AID 1173). The settings on record: S. cerevisiae BY4716 growth, OD600, 24 h; higher = more signal, called active from +8 up or from −8 down.
Assay [3] in a line: viability profiling in MM1S myeloma cells – cell-based, resazurin fluorescence, basal, 24 h, PK04 Diversity Set, profiling panel (AID 1174). Further: test concentration not given here. The settings on record: higher = more signal, called active from +8 up or from −8 down.
For assay [4], the target named is Dihydroorotate dehydrogenase (quinone), mitochondrial (Plasmodium falciparum (isolate 3D7)) (UniProt Q08210). The assay can be described thus: inhibition of P. falciparum DHODH – biochemical, C-terminal His tag, absorbance 600 nm, primary screen (AID 1175).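 Further: recombinant parasite enzyme with a five histidine tag at its C terminus; test concentration not given here.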 The settings on record: PfDHODH enzyme, DCIP absorbance 600 nm; higher = more signal, called active from +8 up or from −8 down.

A short description of assay [5]: inhibition of PAO1 biofilm formation – strain PAO1, LB-PBS medium, absorbance 600 nm, primary screen (AID 1176). Further: test concentration not given here. The settings on record: P. aeruginosa PAO1 growth/biofilm, A600, 12 h; higher = more signal.
The nature of assay [6]: growth modulation of vineyard yeast isolate – strain RM11-1a, OD600, basal, 24 h, primary screen (AID 1177).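 Further: cultures grown under basal conditions with no added stressor; test concentration not given here.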 The settings on record: S. cerevisiae RM11-1a growth, OD600, 24 h; higher = more signal, called active from +8 up or from −8 down.
Assay [7] can be described thus: growth of efflux-deficient E. coli DRC39 – strain DRC39, OD650, 24 h, E. coli filamentation inducers, primary screen (AID 1178).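 Further: growth measured as culture turbidity by optical density at 650 nm; test concentration not given here.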 The settings on record: E. coli DRC39 acrAB, higher = more signal, called active from +8 up or from −8 down.
Assay [8] is described as follows: growth of efflux-deficient E. coli DRC39 – strain DRC39, OD650, 48 h, E. coli filamentation inducers, primary screen (AID 1179).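 Further: screen aims at cell division blockers that make cells filament.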 The settings on record: E. coli DRC39 delta-acrAB growth, higher = more signal, called active from +8 up or from −8 down.
Assay [9] in a line: viability profiling in RPMI8226 myeloma cells – cell-based, resazurin fluorescence, basal, 24 h, PK04 Diversity Set, profiling panel (AID 1180).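 Further: RPMI8826 multiple myeloma cell line at 5000 cells per well; test concentration not given here.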 The settings on record: higher = more signal.
The target of assay [10] is E3 ubiquitin-protein ligase XIAP (Homo sapiens) (UniProt P98170). In words: small molecules binding XIAP protein – biophysical, small-molecule microarray, fluorescence 635 nm, primary screen (AID 1181).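 Further: score merges 667 nm emission and signal to noise over triplicate slides.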 The settings on record: higher = more signal.

Calls of active or inactive are those of the source. Unless noted, how the calls were made is not given here.

Sequence of E3 ubiquitin-protein ligase XIAP (Homo sapiens) (P98170 whole entry, looked up): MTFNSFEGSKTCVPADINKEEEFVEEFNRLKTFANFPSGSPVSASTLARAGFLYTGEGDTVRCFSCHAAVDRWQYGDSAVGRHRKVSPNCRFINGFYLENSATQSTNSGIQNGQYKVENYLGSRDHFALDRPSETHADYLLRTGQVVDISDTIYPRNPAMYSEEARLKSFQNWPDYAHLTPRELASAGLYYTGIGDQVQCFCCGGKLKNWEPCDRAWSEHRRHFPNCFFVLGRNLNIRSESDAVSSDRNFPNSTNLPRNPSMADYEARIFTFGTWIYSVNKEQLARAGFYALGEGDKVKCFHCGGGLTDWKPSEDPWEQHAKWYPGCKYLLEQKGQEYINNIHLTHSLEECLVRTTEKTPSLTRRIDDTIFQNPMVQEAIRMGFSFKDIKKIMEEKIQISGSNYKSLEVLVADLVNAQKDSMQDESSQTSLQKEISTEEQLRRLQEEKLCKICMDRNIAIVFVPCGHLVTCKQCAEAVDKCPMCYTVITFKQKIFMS
Sequence of Dihydroorotate dehydrogenase (quinone), mitochondrial (Plasmodium falciparum (isolate 3D7)) (Q08210 whole entry, looked up): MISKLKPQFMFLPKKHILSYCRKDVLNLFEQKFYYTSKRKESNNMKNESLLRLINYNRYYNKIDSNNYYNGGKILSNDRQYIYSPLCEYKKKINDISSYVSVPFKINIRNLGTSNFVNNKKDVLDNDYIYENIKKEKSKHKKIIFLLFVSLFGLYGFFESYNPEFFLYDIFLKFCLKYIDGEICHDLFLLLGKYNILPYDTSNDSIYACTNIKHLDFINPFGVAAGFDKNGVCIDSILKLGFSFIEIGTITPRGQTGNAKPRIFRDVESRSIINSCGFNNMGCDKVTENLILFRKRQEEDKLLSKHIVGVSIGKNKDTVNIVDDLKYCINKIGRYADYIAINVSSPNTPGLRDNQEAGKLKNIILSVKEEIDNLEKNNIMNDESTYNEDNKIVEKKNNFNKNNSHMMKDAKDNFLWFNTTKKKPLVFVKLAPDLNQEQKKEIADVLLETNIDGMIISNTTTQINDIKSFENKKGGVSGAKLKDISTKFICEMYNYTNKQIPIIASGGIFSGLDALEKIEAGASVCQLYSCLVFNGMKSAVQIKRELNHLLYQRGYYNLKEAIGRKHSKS

For `CO[C@H]1O[C@H](CO)[C@@H](OC(=O)c2ccc(Br)cc2)[C@@H]2OC(=O)[C@H](Cc3cccc(Br)c3)C/C=C/C[C@@H](Cc3cccc(Br)c3)C(=O)O[C@@H]12`, the z-score in assay [1] is -0.673; in assay [2] it was -0.611 (inactive); in assay [3], -0.402 (inactive); in assay [5] it was 0.566 (inactive); in assay [6], 0.393 (inactive); in assay [7] it was 0.198 (inactive). The z-score in [8] is 0.188 (inactive); in assay [9], -1.47. For the same compound, the composite z-score was -0.71 (inactive) in [4] and -0.0663 in assay [10].

`C=CC[C@]1(C(=O)N(C)C)N=C(c2ccc(OCCCO)cc2)O[C@H]1c1ccccc1`: the z-score is 0.549 in assay [1]; -2.54 (inactive) in [2]; 0.911 (inactive) in assay [3]; -0.484 (inactive) in [5]; -0.689 (inactive) in assay [6]; 1.23 (inactive) in assay [7]. Also, the z-score in [8] was 0.771 (inactive); in assay [9], 0.586. In addition, the composite z-score in [4] is -0.588 (inactive); in [10], 0.133.

In the case of `NC(=O)NCC#Cc1ccc2c(c1)[C@]1(C(=O)N2)[C@H](c2ccc(O)cc2)N2[C@H](c3ccccc3)[C@H](c3ccccc3)OC(=O)[C@H]2[C@@H]1C(N)=O`, the z-score in [1] was -0.49; in [2], -0.297 (inactive); in assay [3], -0.226 (inactive); in assay [5] it was 0.185 (inactive); in [6], 0.603 (inactive); in assay [7], 0.968 (inactive). In addition, the z-score in assay [8] is 0.936 (inactive); in [9] it was -0.11. In addition, the composite z-score in assay [4] was -0.552 (inactive); in assay [10], 0.074.

Take `COCCOC(=O)N1C(=O)[C@@]2(c3cc(C#CCNC(N)=O)ccc31)[C@H](C(N)=O)[C@H]1C(=O)O[C@H](c3ccccc3)[C@H](c3ccccc3)N1[C@@H]2c1ccc(OCCO)cc1`: the z-score was -0.195 in [1]; 0.713 (inactive) in [2]; -0.508 (inactive) in assay [3]; 0.995 (inactive) in assay [5]; 1.62 (inactive) in assay [6]; 0.152 (inactive) in assay [7]. For the same compound, the z-score is -0.0952 (inactive) in assay [8] and -1.09 in [9]. Besides, the composite z-score in assay [4] was 0.506 (inactive); in [10] it was -0.188.

Consider `COC(=O)[C@@]1(Cc2ccccc2)[C@H]2c3cc(C(=O)N(C)C)n(Cc4ccc(O)c(OC)c4)c3C[C@H]2CN1C(=O)c1ccccc1`, for which the z-score in [1] was 0.563; in [2] it was 1.12 (inactive); in assay [3] it was 0.301 (inactive); in assay [5], 1.47 (inactive); in assay [6] it was 0.458 (inactive); in assay [7] it was -0.846 (inactive). Further, the figures for the z-score in [8] and in assay [9] were 0.202 (inactive) and -1.24, respectively. Further, the composite z-score in assay [4] was -2.88 (inactive); in [10], 0.0422.

Turning to `CN(C)C(=O)[C@@]1(CCS(=O)(=O)c2ccccc2)N=C(c2ccc(OCCCO)cc2)O[C@H]1c1ccccc1CN=[N+]=[N-]`, the z-score in [1] was 1.01; in assay [2], -1.19 (inactive); in [3], 0.958 (inactive); in assay [5], -0.385 (inactive); in assay [6] it was -0.791 (inactive); in assay [7] it was 1.13 (inactive). The values for the z-score in assay [8] and in [9] were 0.802 (inactive) and 0.251, respectively. Further, the composite z-score in assay [4] was 0.307 (inactive); in assay [10], -0.0381.

Consider `COC(=O)[C@@]1(Cc2ccccc2N=[N+]=[N-])N=C(c2ccc(OCCCO)cc2)O[C@H]1c1ccccc1`, for which the z-score in assay [1] was -4.36; in assay [2], -0.642 (inactive); in assay [3], -7.63 (inactive); in assay [5], 0.77 (inactive); in assay [6], 1.76 (inactive); in assay [7] it was 0.044 (inactive). Further, the z-score in [8] was -1.12 (inactive); in [9] it was -7.12. For the same compound, the composite z-score was 1.66 (inactive) in [4] and 0.0472 in [10].

On to `COc1ccc(C(=O)Nc2ccc3c(c2)[C@]2(O[C@@H](CCO)[C@H]([Si](C)(C)c4ccc(OC)cc4)[C@H]2C)C(=O)N3Cc2ccccc2)cc1`, for which the z-score in [1] was -1.9; in assay [2], -2.35 (inactive); in assay [3] it was -7.18 (inactive); in assay [5], 1.55 (inactive); in [6] it was 2.47 (inactive); in assay [7], 0.799 (inactive). Besides, the z-score in assay [8] was -0.167 (inactive); in [9], -2.51. The composite z-score was -0.454 (inactive) in assay [4] and -0.165 in assay [10].

On to `COC(=O)[C@@]1(Cc2ccc(OC)cc2)[C@H]2c3cc(C(=O)N(C)C)n(CCF)c3C[C@H]2CN1C(=O)c1ccccc1`, for which the z-score in assay [1] is 0.586; in [2], 2 (inactive); in [3], -0.386 (inactive); in assay [5], -0.278 (inactive); in assay [6], 0.177 (inactive); in assay [7] it was 0.471 (inactive). Further, the z-score was -0.143 (inactive) in assay [8] and -0.102 in assay [9]. In addition, the composite z-score in assay [4] was 0.343 (inactive); in [10] it was -0.0592.

For the compound `CCCCC(=C=CC[C@H](O)c1ccccc1OCCO)C[C@H](O)c1ccccn1`, the z-score in [1] is 0.973; in assay [2], -1.8 (inactive); in assay [3] it was 0.843 (inactive); in assay [5], 0.0235 (inactive); in [6], 0.0401 (inactive); in [7], 0.917 (inactive). Further, the results for the z-score in assay [8] and in assay [9] were 0.726 (inactive) and 1.13, respectively. Besides, the figures for the composite z-score in assay [4] and in [10] were -1.36 (inactive) and 0.104, respectively.

For `CC(C)(C)OC(=O)CC[C@]1(C(=O)N2CCCCC2)N=C(c2ccc(OCCCO)cc2)O[C@H]1c1ccccc1CN=[N+]=[N-]`, the z-score in assay [1] was -0.725; in [2], -0.451 (inactive); in assay [3], 0.0183 (inactive); in assay [5], 0.618 (inactive); in assay [6], -0.391 (inactive); in assay [7], 2.41 (inactive). Further, the results for the z-score in assay [8] and in assay [9] were 2.39 (inactive) and -0.357, respectively. The composite z-score was -0.625 (inactive) in assay [4] and 0.0346 in assay [10].

As to `C=C(C)[C@@H]1CC=C(C(O)C2C=CC3C(=O)N(C4CCCCC4)C(=O)C3N2Nc2ccc(OC)cc2)CC1` (stereo not given in full), the z-score in [1] was 0.14; in [2], 0.702 (inactive); in assay [3], -0.0469 (inactive); in [5], 0.987 (inactive); in assay [6], 0.0587 (inactive); in [7], -0.703 (inactive). Besides, the z-score in assay [8] is -0.0015 (inactive); in assay [9], 0.199. Besides, the composite z-score in assay [4] is -0.157 (inactive); in assay [10] it was 0.356.

For the compound `O=C1C2C=CC(C(O)c3cccc4ccccc34)N(Nc3ccccc3)C2C(=O)N1c1ccccc1` (stereo not given), the z-score in assay [1] is 0.451; in assay [2], -3.11 (inactive); in [3] it was 0.0605 (inactive); in assay [5], 1.6 (inactive); in assay [6], -0.0805 (inactive); in assay [7] it was -0.148 (inactive). Besides, the z-score in [8] is 0.133 (inactive); in assay [9] it was -0.0011. Besides, the composite z-score in [4] is 0.651 (inactive); in assay [10], 0.197.
